Coupling enz: inhibits coupling enzyme system, counter-screen for aldolase hits. coupling enzyme system counterscreen, AmpLite Red fluorescence. activity change, negative = inhibition, % at 58.2 µM, hits read low. 290,000 compounds, 0.67% hits. AID 2472; in the data active means activity change below about -30%
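First, compound is pin-transferred into glyceraldehyde-3-phosphate coupling-enzyme reagent at 57.5 uM final and held 10 min at RT. Next, substrate, coupling system and AmpLite Red are added. After 20 min RT, fluorescence (525/598 nm) is read.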
ELG1 repair inh: blocks ELG1-dependent DNA repair in HEK293T cells; HEK293T ELG1-luciferase reporter, luminescence, 16 h; DNA damage induced by 5-fluorouridine; 330,000 compounds, 2.3% hits; Potency, µM (highest dose often 46.1 µM), usual class: inhibitors; further: nearly all actives have a fitted effect of over 55% in size
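Luminescence from the luciferase reporter, measured 30 min after ONE-Glo reagent at room temperature, was the read-out. Beforehand, 2,000 cells per well were exposed for 16 hr at 37 °C to 5-fluorouridine together with compound or vehicle.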
Giardia killer: Giardia lamblia killing | Giardia lamblia trophozoite viability | activity change, % at 7.66 µM, hits read low | 340,000 compounds, 0.15% hits; in the data active means activity change below about -80%; inconclusive means between about -30% and that limit;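 further: parasites exposed to compound for two days anaerobically before the ATP read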
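ATP-content bioluminescence gauges trophozoite survival. Cells (100/well) receive compound and incubate anaerobically for 48 hrs at 37 deg C; detection reagent follows for 15-30 min at room temperature.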
Sfp PPTase inh: Sfp phosphopantetheinyl transferase inhibition; Q9F4F7; Biochemical Sfp PPTase activity, qHTS; Potency, µM, hits mostly inhibitors; 310,000 compounds, 3.5% hits; AID 1490;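 further: the enzyme is Sfp with the accession as filed and its product quenches rhodamine fluorescence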
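Fluorescence-quenching assay with 15 nM Sfp, 5 uM rhodamine-CoA and 12.5 uM BHQ-2-labelled ybbR peptide in pH 7.6 Hepes/MgCl2 buffer. Enzyme was pre-incubated with compound for 15 min at room temperature. Rate was taken from the 30-min fluorescence change (525/598 nm).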
Of the large screens only hits and unclear results are named; the others gave an inactive call. Rows were chosen to be rich in hits. Some 5.5% of all compounds tested hit in one or more screens of this group. Unless noted, the call rests on the fitted dose curve; in most records, active means well fitted curve in the direction sought with a large enough effect; inconclusive means small, poorly fitted or top-dose-only effect, or another doubt; inactive means no such curve, though single readings can be large; an effect the other way counts as inactive or inconclusive.

CCCCC/C=C\C/C=C\CCCCCCCC(=O)NCCCC(=O)O	none (no result: ELG1 repair inh, Giardia killer)
COC(=O)c1c(C)n(Cc2ccccc2)c2ccc(O)cc12	Sfp PPTase inh 50µM
Oc1ccc2c3c1O[C@H]1c4c(c5ccccc5n4Cc4ccccc4)C[C@@]4(O)C(C2)N(CC2CC2)CC[C@]314	none (no result: Coupling enz, ELG1 repair inh, Giardia killer)
COc1ccc(C(C)(C)C)cc1NC(=O)CCCn1c(=O)oc2ccccc21	ELG1 repair inh inconclusive
CSC(=Nc1ccccc1)c1c(O)n(C)c(=O)n(C)c1=O	ELG1 repair inh inconclusive, Sfp PPTase inh 56.2µM
C=CCN(C1=NCCN1)c1c(Cl)cccc1Cl	none (no result: ELG1 repair inh, Giardia killer)
COC(=O)[C@@H](Cc1ccccc1)N(Cc1ccccc1)S(=O)(=O)N(Cc1ccccc1)[C@H](Cc1ccccc1)C(=O)OC	ELG1 repair inh inconclusive (no result: Coupling enz, Sfp PPTase inh)
O=C(O)Cc1cccnc1C(=O)O	Coupling enz -68, Sfp PPTase inh 16µM (no result: ELG1 repair inh, Giardia killer)
CCn1c(NN=O)nc2ccccc21	Sfp PPTase inh 50.1µM
CC[N+](C)(CC)CCOC(=O)C(O)(c1ccccc1)c1ccccc1	none (no result: Coupling enz, ELG1 repair inh, Giardia killer)
COc1ccc(C(=O)NC(=S)N2C[C@H]3C[C@H](C2)c2cccc(=O)n2C3)cc1OC	Sfp PPTase inh inconclusive
COc1ccc2c3c1O[C@H]1[C@@H](O)C=C[C@H]4C(C2)NCCC341 (stereo partly specified)	none (no result: Coupling enz, ELG1 repair inh, Giardia killer)
CC(=O)Nc1c2sscc-2n(C)c1=O	Sfp PPTase inh inconclusive (no result: ELG1 repair inh, Giardia killer)
CCOC(=O)C1CCN(/C=C2/C(=O)NC(=O)N(c3ccc(OCC)cc3)C2=O)CC1	none
O=C(Cc1ccc(Br)cc1)N1CCN(Cc2ccccc2)CC1	none
Cc1c(C(=O)C(=O)N2CCOCC2)c2ccccc2n1Cc1ccccc1	none (no result: Coupling enz)
CCCOc1ccc(C(=O)NC(=S)N2C[C@H]3C[C@H](C2)c2cccc(=O)n2C3)cc1	ELG1 repair inh inconclusive, Sfp PPTase inh 44.7µM
CCCCn1c(NC(=O)c2ccco2)c(C(=O)OCC)c2nc3ccccc3nc21	Coupling enz -45.6, ELG1 repair inh inconclusive, Sfp PPTase inh 50.1µM
CCOP(=O)(OCC)O/C(=C/Cl)c1ccc(Cl)cc1Cl	none (no result: Coupling enz, ELG1 repair inh, Giardia killer)
C#Cc1cccc2c1c(C(=O)c1ccc(Cn3c(C)nc4cnccc43)c(F)c1)cn2C(=O)N(C)C	none (no result: ELG1 repair inh, Giardia killer)
COc1ccc(N2C(=O)NC(=O)/C(=C/c3ccc(N4CCOCC4)cc3)C2=O)cc1	Sfp PPTase inh 50µM (no result: Giardia killer)
CC/C(=N\Nc1ccccc1)c1c(O)n(C)c(=O)n(C)c1=O	Sfp PPTase inh inconclusive
COc1ccccc1-n1c(O)c(/C=N/NC(=S)Nc2ccccc2)c(=O)[nH]c1=S	ELG1 repair inh inconclusive, Sfp PPTase inh 10µM
C[N+]1(C)[C@@H]2CC(OC(=O)[C@@H](CO)c3ccccc3)C[C@@H]1[C@H]1O[C@H]12 (stereo partly specified)	none (no result: Coupling enz, ELG1 repair inh, Giardia killer)
C=C[C@@H]1CN2CC[C@H]1C[C@H]2[C@H](O)c1ccnc2ccccc12	none (no result: Coupling enz, ELG1 repair inh, Giardia killer)
CCOC(=O)C1CCCN(c2ccc([N+](=O)[O-])c3nonc23)C1 (stereo unspecified)	ELG1 repair inh inconclusive, Giardia killer -95
CCCCn1c(N)c(C(=O)OCC2CCCO2)c2nc3ccccc3nc21 (stereo unspecified)	ELG1 repair inh 9.2µM
CCn1c(O)c(/C=N/NC(=O)c2ccccc2)c(=O)[nH]c1=S	ELG1 repair inh inconclusive
O=C(c1ccc2nc(-c3ccco3)c(-c3ccco3)nc2c1)N1CCC2(CC1)OCCO2	Coupling enz -44.7, Sfp PPTase inh 8.91µM
CCOc1cccc(N2C(=O)/C(=C/c3ccco3)C(=O)NC2=S)c1	Giardia killer inconclusive, Sfp PPTase inh 35µM
COC(=O)CSc1nc2sc3c(c2c(=O)n1C1CCCCC1)CCN(C)C3	Sfp PPTase inh 56.2µM (no result: Giardia killer)
COc1ccc(N2C(=O)NC(=O)/C(=C\c3ccc([N+](=O)[O-])s3)C2=O)cc1	Sfp PPTase inh 39.8µM
CCOC(=O)c1c(C)n(Cc2ccccc2)c2ccc(O)cc12	Sfp PPTase inh 50µM
CC(=O)NC1N=C(C)N(c2ccccc2)C1=O (stereo unspecified)	Coupling enz -78, Sfp PPTase inh 40µM
COC(=O)C(Cc1ccc(N(CCCl)CCCl)cc1)N=Cc1ccccc1O (stereo unspecified)	ELG1 repair inh 18µM
Cc1ccc(N2C(=O)NC(=O)/C(=C\c3ccsc3)C2=O)cc1C	ELG1 repair inh inconclusive, Sfp PPTase inh 50.1µM (no result: Giardia killer)
CN(Cc1ccccc1)C(=O)Cn1c(=O)oc2cc(S(=O)(=O)NCc3ccccc3)ccc21	ELG1 repair inh inconclusive
COc1ccccc1C=C1C(=O)NC(=S)NC1=O	none (no result: Coupling enz, ELG1 repair inh, Sfp PPTase inh)
CCC(Oc1ccc(Cl)cc1)C(=O)OC1CC2CCC(C1)N2C (stereo unspecified)	none (no result: Coupling enz, ELG1 repair inh, Giardia killer)
COc1ccc(N2C(=O)/C(=C/C=C/c3ccccc3[N+](=O)[O-])C(=O)NC2=S)cc1	Sfp PPTase inh 35µM
CC(=O)OC(C)(C)/C=C/C(=O)C(C)(O)C1C(O)CC2(C)C3CC=C4C(CC(O)C(=O)C4(C)C)C3(C)C(=O)CC12C (stereo unspecified)	none (no result: Coupling enz, ELG1 repair inh, Sfp PPTase inh)
COc1cc2c(cc1OC)-c1c3c(cc4c1[C@@H](C2)N(C)CC4)OCO3	none
CC(C)[C@H](NC(=O)[C@H](CCC(=O)O)NC(=O)[C@H](Cc1ccccc1)NC(=O)[C@H](C)NC(=O)[C@@H](N)Cc1ccc(O)cc1)C(=O)N[C@H](C(=O)NCC(N)=O)C(C)C	none (no result: Coupling enz, ELG1 repair inh, Giardia killer)
CN(C)c1ccc(/C=C/C=C/c2sc3ccccc3[n+]2C)cc1	ELG1 repair inh inconclusive
Cc1ccc(CC2C(=O)N(C)C(=O)N(C)C2=O)s1	Sfp PPTase inh 35µM
O[C@H]1CCCC[C@H]1N1CCC(c2ccccc2)CC1	none (no result: ELG1 repair inh, Giardia killer)
O=C1NC(=S)NC(=O)C1=Cc1ccc2c(c1)CCN2CCCCl	Sfp PPTase inh 15.8µM
COCCN(C(=O)CCl)c1c(C)cccc1C	none (no result: ELG1 repair inh, Giardia killer)
O=C1NC(=S)N(c2ccc(F)cc2)C(=O)/C1=C/c1ccccc1O	ELG1 repair inh inconclusive
CNC(=O)Oc1ccc2c(c1)C1(C)CCN(C)C1N2C (stereo unspecified)	none (no result: ELG1 repair inh, Giardia killer)
Oc1ccc2c(c1)[C@@]13CCCCC1[C@@H](C2)N(CC1CCC1)CC3 (stereo partly specified)	none (no result: ELG1 repair inh, Giardia killer)
CCOc1c(Cl)cc(CNCCc2c[nH]c3ccccc23)cc1OC	Sfp PPTase inh 56.2µM
COc1ccc(/C=C/C=C2C(=O)NC(=S)NC2=O)cc1	none (no result: Coupling enz, ELG1 repair inh, Sfp PPTase inh)
CCOc1ccc(N2C(=O)NC(=O)/C(=C\c3cc(OC)c(OC)cc3[N+](=O)[O-])C2=O)cc1	Sfp PPTase inh 45µM
C[C@@H]1CO1	none (no result: ELG1 repair inh, Giardia killer)
CCc1nn(CC(=O)N2CCN(Cc3ccc4c(c3)OCO4)CC2)c(=O)c2cc3occc3n12	ELG1 repair inh 20.6µM
NC(N)=N/N=C/c1cn(-c2ccccc2)nc1-c1cccs1	Sfp PPTase inh 79µM
CCOC(=O)c1c(C)n(Cc2ccccc2)c2ccc(OCC(O)Cn3nc(C)cc3C)cc12 (stereo unspecified)	ELG1 repair inh 21µM
CCC(=NCc1cc(OC)cc(OC)c1)c1c(O)n(C)c(=O)n(C)c1=O	ELG1 repair inh 21µM, Sfp PPTase inh 50µM
Cc1cc(Cc2c(O)[nH]c(=S)[nH]c2=O)ccc1OC(C)C	Giardia killer inconclusive, Sfp PPTase inh 56.2µM
C=C1Nc2ccccc2C(=O)N1c1ccccc1C	none (no result: Coupling enz, ELG1 repair inh, Giardia killer)
O=C1NC(=O)N(c2ccc3c(c2)OCO3)C(=O)/C1=C\c1ccsc1	Sfp PPTase inh 35.5µM
